# The supplement of paper PMC9135407
# “And” between values parts separate entries of the source, which are not always exact repeats. Identical values can stand only once. Counter-ions that a name gives are not always drawn. In all, about 5,800 compounds went through this assay and about 620 (11%) showed activity. This is one part of a sample in which actives are shown more often than they occur. Unmarked numbers belong to inactive results.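 The calls were made as follows: active = score above a cut-off or among the top three wells of a plate; in these data no inactive exceeds 0.85.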
# System: primary human hepatic stellate cells (donor 1)
# Test: scaled lipid accumulation score (0 = DMSO-like, 1 = nortriptyline-like); higher = stronger HSC inactivation (lipid re-accumulation), active = hit call of the paper
# Settings: 48 h
# [1] = library stock concentration: 10 mM
# [2] = library stock concentration: 3.33 mM
# [3] = library stock concentration: 1 mM
# [4] = library stock concentration: 80 uM
# [5] = library stock concentration: 400 uM
# [6] = library stock concentration: 2 mM
structure (smiles),measurement,setting,value
N[C@@H](Cc1ccc(F)cc1)C(=O)O [p-Fluoro-L-phenylalanine],scaled lipid accumulation score,[1],≤ -0.07
Nc1nc(-c2ccc(Cl)c(Cl)c2)c(-c2ccncc2)s1 [CGH 2466 dihydrochloride],scaled lipid accumulation score,[1],0.001
O=[N+]([O-])c1cc2nc(O)c(O)nc2cc1[N+](=O)[O-],scaled lipid accumulation score,[1],≤ -0.07 and ≤ 0
CC(C)[C@H](NC(=O)[C@H](CC(=O)O)NC(=O)[C@H](CCCCN)NC(=O)[C@@H](N)CCCN=C(N)N)C(=O)N[C@@H](Cc1ccc(O)cc1)C(=O)O,scaled lipid accumulation score,[1],≤ 0
CCOC(=O)[C@]12CC1/C(=N\O)c1ccccc1O2 (some centres undefined),scaled lipid accumulation score,[1],≤ 0 and 0.015
CS(=O)(=O)O.Cc1ccc2c(c1)c1c3n2CCNC3CCC1 (centres undefined) [Pirlindole mesylate],scaled lipid accumulation score,[1],0.93 (active)
c1cc2c(cc1C1CCCCC1)c1c3n2CCNC3CCC1 (centres undefined) [Tetrindole mesylate],scaled lipid accumulation score,[1],≤ 0
Cc1ccc2c(c1)c1c3n2CCNC3CCC1 (centres undefined) [Pirlindole mesylate],scaled lipid accumulation score,,0.472
Cc1cncc2cccc(S(=O)(=O)N3CCCN(C(=O)CN)C[C@@H]3C)c12 [Rho Kinase Inhibitor IV],scaled lipid accumulation score,[2],≤ 0
C=CCN(C)CCCCCCOc1ccc(C(=O)c2ccc(Br)cc2)c(F)c1,scaled lipid accumulation score,[3],0.116
CCCCC/C=C\C/C=C\CCCCCCCC(=O)OCC(COC(=O)CCCCCCCCCCCCCCC)OC(=O)CCCCCCC/C=C\CCCCCCCC (racemic) [1-Palmitoyl-2-oleoyl-3-linoleoyl-rac-glycerol],scaled lipid accumulation score,[3],0.03
OC1C[C@@H]2[C@@H](CC[C@@H](O)CCc3ccccc3)[C@H](O)C[C@@H]2O1 (some centres undefined) [Latanoprost Lactol],scaled lipid accumulation score,[3],0.027
COc1cc2ncnc(Nc3cccc(Cl)c3)c2cc1OC [AG-1478 (Tyrphostin AG-1478)] [listing 1 of 2 here],scaled lipid accumulation score,[1],1.07 (active)
COc1cc2ncnc(Nc3ccc(Oc4ccccc4)cc3)c2cc1OC,scaled lipid accumulation score,[1],0.029
"COc1cc2ncnc(Nc3cccc(O)c3)c2cc1OC [WHI-P180, Hydrochloride]",scaled lipid accumulation score,[2],≤ 0
COc1cc2ncnc(Nc3ccc(Oc4ccccc4)cc3)c2cc1OC [Src Kinase Inhibitor I],scaled lipid accumulation score,[2],≤ 0
COc1cc2ncnc(Nc3ccc(Cl)cc3Cl)c2cc1OC [Ste11 MAPKKK Activation Inhibitor],scaled lipid accumulation score,[2],≤ 0
COc1cc2ncnc(Nc3cccc(Cl)c3)c2cc1OC,scaled lipid accumulation score,[4],≤ -0.016
same,scaled lipid accumulation score,[5],≤ -0.016
same,scaled lipid accumulation score,[6],≤ -0.016
same,scaled lipid accumulation score,[2],≤ 0
same,scaled lipid accumulation score,[1],0.749
same,scaled lipid accumulation score,library stock concentration: 14.2 mM,0.452
COc1cc2ncnc(Nc3cccc(Cl)c3)c2cc1OC [Tyrphostin AG 1478],scaled lipid accumulation score,[1],0.882 (active)
COc1cc2ncnc(Nc3cccc(Cl)c3)c2cc1OC [AG-1478 (Tyrphostin AG-1478)] [listing 2 of 2 here],scaled lipid accumulation score,[2],≤ 0
CCCCCCCCCCCCCCCCOC[C@H](COP(=O)([O-])OCC[N+](C)(C)C)SC(C)=O [2-thio-PAF],scaled lipid accumulation score,[3],≤ 0
CN1C(=O)C(c2c[nH]c3ccccc23)=C(c2c[nH]c3ccccc23)C1=O [Bisindolylmaleimide V],scaled lipid accumulation score,[3],≤ 0
same,scaled lipid accumulation score,[2],≤ 0
C[C@H]1[C@H](C)CC[C@]2(C(=O)O[C@@H]3O[C@H](CO[C@@H]4O[C@H](CO)[C@@H](O[C@@H]5O[C@H](C)[C@H](O)[C@@H](O)[C@H]5O)[C@H](O)[C@H]4O)[C@@H](O)[C@H](O)[C@H]3O)CC[C@]3(C)C(=CC[C@@H]4[C@@]5(C)C[C@@H](O)[C@H](O)[C@@](C)(CO)[C@@H]5CC[C@]43C)[C@H]12 [Asiaticoside],scaled lipid accumulation score,,≤ 0
Cn1c(Nc2ccc(C(F)(F)F)cc2)nc2cc(Oc3ccnc(-c4ncc(C(F)(F)F)[nH]4)c3)ccc21,scaled lipid accumulation score,[4],≤ -0.001
same,scaled lipid accumulation score,[5],≤ -0.003
same,scaled lipid accumulation score,[6],0.037
same,scaled lipid accumulation score,[2],0.031
same,scaled lipid accumulation score,[1],0.077 and 0.031
O=C1Cc2c([nH]c3ccc(Br)cc23)-c2ncccc2N1 [1-Azakenpaullone],scaled lipid accumulation score,[2],0.405
same,scaled lipid accumulation score,[1],0.808
CCCCCCCCCCCCCCCCOCC(COP(=O)([O-])OCC[N+](C)(C)C)OC (centres undefined) [1-Hexadecyl-2-methylglycero-3 PC],scaled lipid accumulation score,[3],0.043
COc1cc(C[C@@H](CO)[C@H](CO)Cc2ccc(O)c(OC)c2)ccc1O,scaled lipid accumulation score,[1],0.022
NC[C@@H]1O[C@H](c2ccccc2)Cc2c1ccc(O)c2O,scaled lipid accumulation score,[1],≤ 0
NC[C@H]1c(c2C[C@@H]([C@]3(C4)CC(CC45)CC(C5)C3)O1)ccc(O)c2O.Cl,scaled lipid accumulation score,[1],1.19 (active)
NC[C@@H]1O[C@H](C23CC4CC(CC(C4)C2)C3)Cc2c1ccc(O)c2O,scaled lipid accumulation score,[1],0.438
COc1ccc(C2CC(=O)c3c(O)cc(OC4OC(COC5OC(C)C(O)C(O)C5O)C(O)C(O)C4O)cc3O2)cc1OC (centres undefined) [Methyl-Hesperidin],scaled lipid accumulation score,[2],≤ 0
same,scaled lipid accumulation score,[1],≤ 0
CCCCC/C=C\C/C=C\C/C=C\C/C=C\CCCC(=O)OC(COCCCCCCCCCCCCCCCC)COP(=O)([O-])OCC[N+](C)(C)C (centres undefined) [Arachidonoyl PAF C-16],scaled lipid accumulation score,[3],≤ 0
O=C(c1ccc(F)cc1)C1CCN(CCCCc2ccccc2)CC1 [4-(4-Fluorobenzoyl)-1-(4-phenylbutyl)-piperidine oxalate],scaled lipid accumulation score,[1],0.378
CC1CCN(CCCC(=O)c2ccc(F)cc2)CC1 [Melperone hydrochloride],scaled lipid accumulation score,[1],0.058
"Cl.O[Si](CCCN1CCCCC1)(c1ccc(F)cc1)C1CCCCC1 (centres undefined) [Hexahydro-sila-difenidol hydrochloride, p-fluoro analog]",scaled lipid accumulation score,[1],0.956 (active)
CC1CCN(CCCC(=O)c2ccc(F)cc2)CC1 [Metylperon],scaled lipid accumulation score,[1],≤ 0
CC1CCN(CCCC(=O)c2ccc(F)cc2)CC1,scaled lipid accumulation score,[1],≤ 0
C[C@H]1[C@H](C)CC[C@]2(C(=O)O)CC[C@]3(C)C(=CC[C@@H]4[C@@]5(C)CC[C@H](O)C(C)(C)[C@@H]5CC[C@]43C)[C@H]12 [Ursolic Acid],scaled lipid accumulation score,[2],0.013
same,scaled lipid accumulation score,[1],≤ 0
C[C@H]1[C@H](C)CC[C@]2(C(=O)O)CC[C@]3(C)C(=CC[C@@H]4[C@@]5(C)CC[C@H](O)C(C)(C)[C@@H]5CC[C@]43C)[C@H]12 [Ursolic acid],scaled lipid accumulation score,,0.053
O=C1CC2(CCCC2)CC(=O)N1CCNCC1COc2ccccc2O1 (centres undefined),scaled lipid accumulation score,[1],≤ 0 and 0.017
CCCCC1C(=O)CCC2C(CC=CCCCC(=O)O)C(=O)CC12 (centres undefined) [Bicyclo Prostaglandin E2],scaled lipid accumulation score,[3],≤ 0
C=C(NC(=O)C(=C)NC(=O)c1csc(C2=N[C@@H]3c4csc(n4)[C@H]4NC(=O)c5csc(n5)[C@H]([C@](C)(O)[C@@H](C)O)NC(=O)[C@H]5CSC(=N5)/C(=C/C)NC(=O)[C@H]([C@@H](C)O)NC(=O)c5csc(n5)[C@]3(CC2)NC(=O)[C@H](C)NC(=O)C(=C)NC(=O)[C@H](C)NC(=O)[C@H]([C@@H](C)CC)N[C@@H]2C=Cc3c([C@H](C)O)cc(nc3[C@H]2O)C(=O)O[C@@H]4C)n1)C(N)=O [Thiostrepton],scaled lipid accumulation score,,1.19 (active)
COP(=O)(OC)OC(c1ccc(Cl)cc1)P(=O)(OC)OC (centres undefined),scaled lipid accumulation score,[1],≤ -0.001
COc1cc(C[C@H]2COC(=O)[C@@H]2Cc2ccc(O)c(OC)c2)ccc1O [Matairesinol],scaled lipid accumulation score,[3],≤ 0
CC1(C)CC(=O)c2c(ccc(C(=O)CC(N)CO)c2N)O1 (centres undefined),scaled lipid accumulation score,[1],1.03 (active)
CO/N=C(\C(=O)N[C@@H]1C(=O)N2C(C(=O)O)=C(CSc3nc(=O)c(O)nn3C)CS[C@H]12)c1csc(N)n1 [Ceftriaxone sodium trihydrate],scaled lipid accumulation score,library stock concentration: 3.1 mM,≤ 0
same,scaled lipid accumulation score,[1],≤ -0.027 and 0.254
CO/N=C(\C(=O)N[C@@H]1C(=O)N2C(C(=O)O)=C(CSc3nc(=O)c(O)nn3C)CS[C@H]12)c1csc(N)n1 [Ceftriaxone sodium],scaled lipid accumulation score,[1],≤ 0
N#Cc1c(-c2ccccc2)no[n+]1[O-] [Furoxan],scaled lipid accumulation score,library stock concentration: 26.7 mM,1 (active)
CCCCCC[C@@H]([C@@H](C)O)n1cnc2c(N)ncnc21 (racemic),scaled lipid accumulation score,library stock concentration: 18 mM,0.052
CC1(C)CCC(CN2CCN(c3ccc(C(=O)NS(=O)(=O)c4ccc(NCC5CCOCC5)c([N+](=O)[O-])c4)c(Oc4cnc5[nH]ccc5c4)c3)CC2)=C(c2ccc(Cl)cc2)C1,scaled lipid accumulation score,[2],≤ -0.009
same,scaled lipid accumulation score,[1],≤ 0
O=C1c2ccccc2-c2nc3nnnn3nc21 [PDK1/Akt/Flt Dual Pathway Inhibitor],scaled lipid accumulation score,[2],0.462
O=S(c1ccccc1)c1ccc2nnnn2n1 (centres undefined),scaled lipid accumulation score,[1],1.3 (active)
COC(=O)C1=CO[C@@H](O)[C@@H]2C(CO)=CC[C@H]12 [Genipin],scaled lipid accumulation score,[2],≤ 0
same,scaled lipid accumulation score,[1],0.019 and ≤ -0.028
CC(C)(C)C(=O)Oc1ccc(S(=O)(=O)Nc2ccccc2C(=O)NCC(=O)O)cc1 [Sivelestat sodium salt hydrate],scaled lipid accumulation score,[1],≤ -0.055
O=C(NOCC1CC1)c1cc(Br)c(F)c(F)c1Nc1ccc(I)cc1Cl,scaled lipid accumulation score,[1],≤ 0
CC(C)(C(=O)O)c1ccc(C(O)CCCN2CCC(C(O)(c3ccccc3)c3ccccc3)CC2)cc1 (centres undefined) [Fexofenadine hydrochloride],scaled lipid accumulation score,[1],≤ -0.07 and 0.008
Br.NC(=O)C(c1ccccc1)(c1ccccc1)[C@@H]1CCN(CCc2ccc3c(c2)CCO3)C1,scaled lipid accumulation score,[1],0.88 (active)
OC(CCN1CCCC1)(c1ccccc1)C1CCCCC1 (centres undefined) [Procyclidine hydrochloride],scaled lipid accumulation score,,0.092
same,scaled lipid accumulation score,library stock concentration: 6.2 mM,0.569
same,scaled lipid accumulation score,[1],0.484
CC(C)(C(=O)O)c1ccc(C(O)CCCN2CCC(C(O)(c3ccccc3)c3ccccc3)CC2)cc1 (centres undefined),scaled lipid accumulation score,[1],≤ 0
CC(C)(C(=O)O)c1ccc(C(O)CCCN2CCC(C(O)(c3ccccc3)c3ccccc3)CC2)cc1 (centres undefined) [Fexofenadine HCl],scaled lipid accumulation score,,≤ 0
same,scaled lipid accumulation score,[2],≤ 0
same,scaled lipid accumulation score,[1],0.057
NC(=O)C(c1ccccc1)(c1ccccc1)[C@@H]1CCN(CCc2ccc3c(c2)CCO3)C1 [Darifenacin HBr],scaled lipid accumulation score,[2],≤ 0
NC(=O)C(c1ccccc1)(c1ccccc1)[C@@H]1CCN(CCc2ccc3c(c2)CCO3)C1,scaled lipid accumulation score,[1],0.413
c1ccc(C(O[C@@H]2CCCN(CCc3ccc4c(c3)OCO4)C2)c2ccccc2)cc1 [Zamifenacin fumarate],scaled lipid accumulation score,[1],0.194
Br.NC(=O)C(c1ccccc1)(c1ccccc1)[C@@H]1CCN(CCc2ccc3c(c2)CCO3)C1 [Darifenacin HBr],scaled lipid accumulation score,[1],1.03 (active)
